The structures appear in SMILES notation. The whole screen tested about 16,000 compounds, of which about 5,800 (36%) were called active. Inconclusive results (about 23%) are left out. Some of the results follow. Values without a mark were called inactive. The call rests on the fitted dose curve; in most records, active means well fitted curve in the direction sought with a large enough effect; inconclusive means small, poorly fitted or top-dose-only effect, or effect the other way; inactive means no such curve, though single readings can be large or run the other way.
On the % scale 0 is the no-effect control and ±100 the full control effect.

Chain of Cytochrome P450 2C19 (Homo sapiens) (P33261 whole entry, looked up): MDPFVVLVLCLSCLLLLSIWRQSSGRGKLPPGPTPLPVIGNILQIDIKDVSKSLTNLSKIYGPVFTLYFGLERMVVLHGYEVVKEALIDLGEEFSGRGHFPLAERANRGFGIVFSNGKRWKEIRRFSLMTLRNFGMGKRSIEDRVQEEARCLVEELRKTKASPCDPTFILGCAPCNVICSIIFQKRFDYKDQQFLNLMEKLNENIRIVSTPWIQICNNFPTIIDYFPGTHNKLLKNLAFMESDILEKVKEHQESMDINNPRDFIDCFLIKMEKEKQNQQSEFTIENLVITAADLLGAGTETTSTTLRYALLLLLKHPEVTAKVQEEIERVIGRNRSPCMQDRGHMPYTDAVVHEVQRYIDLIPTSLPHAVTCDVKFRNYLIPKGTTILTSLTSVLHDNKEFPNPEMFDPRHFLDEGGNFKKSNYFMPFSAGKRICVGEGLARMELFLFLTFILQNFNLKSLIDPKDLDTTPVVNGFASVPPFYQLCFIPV

This test has as its target Cytochrome P450 2C19 (Homo sapiens) (UniProt P33261). Description: Cytochrome panel assay with activity outcomes. The note with it: recombinant CYP, pro-luciferin dealkylation, luminescence, p450-cyp2c19; series mostly up to 57.1 µM.
For `CCN(CC)CCOC(=O)c1ccc(N)cc1`, the AC50 (in general, the midpoint of the concentration-response curve, whichever way the signal moves) was “inactive”.
On the same count and under the same terms, the same measure for `N[C@@H](Cc1c[nH]c2ccccc12)C(=O)O`: “inactive”.
`CCOC(=O)c1c(NC(=O)/C=C/c2ccc3c(c2)OCO3)sc(C)c1C`: the AC50 result was “inactive”.
Same read-out and setting: with `Cc1ccc(C)c(NC(=O)Cn2nnc(C(=O)NCc3cccs3)c2N)c1` the entry was “inactive”.
The same measure, in the same setting: with `COc1ccc(NC(=O)N2CC3(CCN(C(=O)c4cnccn4)CC3)C2)cc1` the entry was “inactive”; with `COc1cccc(-n2ccnc2SCC(=O)Nc2nccs2)c1`, 8.91 µM (active).
As for `CCN(C1CCCCC1)S(=O)(=O)c1ccc(S(=O)(=O)NCc2ccncc2)cc1`, the AC50 is 1.58 µM (active).
Turning to `CS(=O)(=O)N1CCC[C@@]2(CCN(c3ccccn3)C2)C1`, the AC50 result was “inactive”.
With `COc1ccc(NC(=O)c2cc3n(n2)C(C(F)(F)F)CC(c2ccc4c(c2)OCO4)N3)cc1OC` (stereo unspecified), the AC50 entry was “inactive”.
As to `CC(=O)Oc1cc(C(C)C)c(OCCN(C)C)cc1C`, the AC50 result is “inactive”.
With `O=[N+]([O-])c1nccn1C[C@H](O)CN1CCCCC1`, the activity, negative = inhibition is 22.6% [at 11.4 µM].
In the case of `CC(C)NC[C@H](O)c1ccc(NS(C)(=O)=O)cc1`, the AC50 result is “inactive”.
With `CC1CCN(S(=O)(=O)c2ccc3c(c2)C(=NO)c2cc(S(=O)(=O)N4CCC(C)CC4)ccc2-3)CC1`, the AC50 is 4.47 µM (active).
The same measure, in the same setting: with `Cc1c(Br)c([N+](=O)[O-])nn1C(C)C(=O)Nc1nccs1` (stereo unspecified) the figure was 10 µM (active).
On to `CNc1nc(-c2cccc(C#N)c2)nc2ccccc12`, for which the AC50 is 7.94 µM (active).
In the case of `COc1ccc2[nH]cc(CCNc3ccnc(-c4cccnc4)n3)c2c1`, the concentration at half-maximal activity (AC50) was 1 µM (active).
On to `CCCNC(=O)CSc1nc(-c2cccs2)cc(C(F)(F)F)n1`, for which the AC50 was 0.562 µM (active).
On the same count and under the same terms, with `CC(C)CC(c1nnnn1C(C)C)N1CCN(c2ccccc2)CC1` (stereo unspecified) the figure was 5.01 µM (active); with `CCC(=O)Nc1ccccc1C(=O)OCC(=O)c1cccc2ccccc12`, 4.47 µM (active).
As for `[O-][N+](CCO)(CCO)c1ncnc2nc[nH]c12`, the activity, negative = inhibition was 41% [at 11.4 µM].
For `Cc1cnc(CNc2nc(-c3ccccc3Cl)nc3ccccc23)cn1`, the AC50 entry was “inactive”.
Still for that read-out and setting: with `c1ccc(CNc2nc(-c3ccc4c(c3)OCO4)nc3ccccc23)cc1` the figure was 10 µM (active); with `N=C(N)SCCc1ccc(OCc2ccc([N+](=O)[O-])cc2)cc1`, “inactive”.
On the same count and under the same terms, with `O=C(N/N=C/c1cc([N+](=O)[O-])ccc1N1CCNCC1)c1ccc([N+](=O)[O-])cc1` the entry was “inactive”.
On the same count and under the same terms, the same measure for `COc1ccccc1NC(=O)COC(=O)c1ccc(S(=O)(=O)NCc2ccco2)cc1`: 5.01 µM (active); for `COc1cccc(C2C3(C#N)C(N)=NC(OC)(OC)C23C#N)c1` (stereo unspecified): 4.47 µM (active); for `O=C(Cc1ccc(Br)cc1)OCC(=O)c1ccc2c(c1)OCCO2`: 15.8 µM (active).
On to `Cc1ccc2c(c1)N(CC(=O)NC1CCCc3ccccc31)C(=O)CO2` (stereo unspecified), for which the AC50 was 2.51 µM (active).
`COC(=O)c1ccc(OCC2c3cc(OC)c(OC)cc3CCN2C(=O)C2CC2)cc1` (stereo unspecified): the AC50 is 2.51 µM (active).
Still for that read-out and setting: with `O=c1c(-c2cc(F)cc(F)c2)nc2cncnc2n1C1CC1` the entry was “inactive”.
Same read-out and setting: the same measure for `CCCS(=O)(=O)N1CCCC(C(=O)NCCN2CCOCC2)C1` (stereo unspecified): “inactive”; for `CCOC(=O)c1oc2ccccc2c1NC(=O)c1ccc2c(c1)OCO2`: 2.82 µM (active); for `Cc1ccc(CNC(=O)C2CCC(=O)N2C2CCCCC2)cc1` (stereo unspecified): 3.16 µM (active).
`N#C/C(=C\c1ccc(O)c(O)c1)C(=O)c1ccc(O)c(O)c1`: the AC50 entry was “inactive”.
Same read-out and setting: the same measure for `O=C1c2ccccc2C(=O)N1CCCCN(C(=O)c1ccc([N+](=O)[O-])cc1)c1ccc(Cl)cc1`: 4.47 µM (active); for `Nc1c2c(=O)oc(-c3ccccc3)cc2nn1-c1ccccc1`: 14.1 µM (active).
Still for that read-out and setting: the same measure for `CCCCSc1nc(C)cc(NC(=S)Nc2ccc(OC)cc2)n1`: 2.51 µM (active).
On the same count and under the same terms, with `O=C(Nc1ccc(F)cc1F)c1cccn1-c1ncc(C(F)(F)F)cc1Cl` the figure was 10 µM (active).
Regarding `CC(=O)OC[C@H]1O[C@@H](O/N=C(\C)CCN2CCc3nc(-c4ccccc4)c(-c4ccccc4)cc3C2)[C@H](OC(C)=O)[C@@H](OC(C)=O)[C@H]1OC(C)=O`, the activity, negative = inhibition was 6.61% [at 11.4 µM].
For the molecule `CCCCCCCCCCCCCCCC(=O)C(F)(F)F`, the AC50 entry is “inactive”.
For the molecule `COc1ccc(-c2nn3cnnc3s2)cc1OC`, the AC50 is 8.91 µM (active).
The same measure, in the same setting: the same measure for `CCCCn1c(NCc2ccccc2NS(=O)(=O)c2ccc(C)cc2)nc2ccccc21`: 1.26 µM (active); for `O=C(N/N=C/c1ccc([N+](=O)[O-])s1)c1ccccc1Br`: 28.2 µM (active); for `O=C(C/C=N/OCc1ccc(Cl)cc1Cl)c1ccc(Cl)cc1`: 0.794 µM (active).
As for `CN1CCN(c2ccnc(-c3ccoc3)n2)CC1`, the AC50 result was “inactive”.
For the molecule `Cc1cc(C)nc(Nc2n[nH]c(COc3cccc4ccccc34)n2)n1`, the AC50 result was “inactive”.

The record behind these values is PubChem BioAssay AID1851 (National Center for Advancing Translational Sciences (NCATS), 2009).
